Bioassay records from PubChem.
In the library only some 3.8% were active in any assay of this set; here they are far more common.
TrxR1 substrate: qHTS Assay for Substrates of Mammalian Selenoprotein Thioredoxin Reductase 1 (TrxR1): qHTS. purified TrxR1 substrate turnover, NADPH consumption readout. Potency, µM (titrated, usually from 114 µM), inactives show top-dose activity change, negative = substrate turnover. 390,000 tested, 0.01% active. AID 588456, 2011; note: nearly all actives have a fitted effect of over 50% in size
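Rat TrxR1, dispensed at 90 nM, was prereduced with 400 uM NADPH (final) for 5 min at ~22 deg C, then incubated with compound 15 min before 400 uM selenite. A first-read NADPH fluorescence drop versus no-compound background flagged substrates.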
GLS inhibitor: qHTS for Inhibitors of Glutaminase (GLS); GLS enzymatic activity, qHTS titration; Potency, µM (titrated, usually from 45.5 µM), for inactives: at the highest dose activity change, negative = inhibition, hits mostly inhibitors; 410,000 tested, 0.21% active
Target sequence (O94925 whole entry, looked up): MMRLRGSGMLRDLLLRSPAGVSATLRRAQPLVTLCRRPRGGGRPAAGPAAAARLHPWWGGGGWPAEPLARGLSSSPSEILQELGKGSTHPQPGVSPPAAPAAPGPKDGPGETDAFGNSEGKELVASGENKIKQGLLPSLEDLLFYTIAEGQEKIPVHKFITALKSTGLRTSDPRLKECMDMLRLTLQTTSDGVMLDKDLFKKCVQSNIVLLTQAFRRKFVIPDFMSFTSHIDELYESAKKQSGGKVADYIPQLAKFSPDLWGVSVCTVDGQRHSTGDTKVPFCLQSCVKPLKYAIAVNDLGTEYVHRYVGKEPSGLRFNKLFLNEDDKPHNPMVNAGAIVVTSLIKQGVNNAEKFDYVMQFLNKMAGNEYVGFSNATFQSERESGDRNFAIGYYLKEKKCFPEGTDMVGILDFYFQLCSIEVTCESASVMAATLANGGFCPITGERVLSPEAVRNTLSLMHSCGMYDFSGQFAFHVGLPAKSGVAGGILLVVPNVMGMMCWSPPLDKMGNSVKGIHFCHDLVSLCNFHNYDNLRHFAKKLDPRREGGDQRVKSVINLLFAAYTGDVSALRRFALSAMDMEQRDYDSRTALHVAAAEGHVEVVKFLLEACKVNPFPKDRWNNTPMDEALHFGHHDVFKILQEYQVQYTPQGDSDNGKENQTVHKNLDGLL
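Glutamate formation by hKGA was monitored fluorometrically using coupled glutamate oxidase, HRP and Amplex Red. Substrate was added as 1 mM L-glutamine solution; incubation was 30 min at RT after an initial read.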
Sfp inh: qHTS Assay for Inhibitors of Bacillus subtilis Sfp phosphopantetheinyl transferase (PPTase) | AID 1490, 2009 | Biochemical Sfp PPTase activity, qHTS | Potency, µM, without a hit: largest response in the series, negative = inhibition, most hits filed as inhibitors | 310,000 tested, 3.5% active;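 note: the enzyme is Sfp with the accession as filed and its product quenches rhodamine fluorescence; 0% = enzyme reaction without inhibitor and -100% = no enzyme wells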
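After 15 min at room temperature with compound, 15 nM Sfp received 5 uM rhodamine-CoA plus 12.5 uM BHQ-2-ybbR (50 mM Hepes pH 7.6, 10 mM MgCl2). Rate came from the fluorescence difference over 30 min, ex 525/em 598 nm.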
TrxR1 inh: qHTS Assay for Inhibitors of Mammalian Selenoprotein Thioredoxin Reductase 1 (TrxR1): qHTS; Thioredoxin reductase 1, cytoplasmic (Rattus norvegicus), O89049; recombinant rTrxR1, NADPH fluorescence consumption, selenite substrate; Potency, µM (titrated, usually from 114 µM), inactives show at the top dose activity change, negative = inhibition, hits mostly inhibitors; 390,000 tested, 1% active; note: nearly all actives have a fitted effect of over 65% in size
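Rat TrxR1 (90 nM in the dispensed reagent) was pre-reduced with 400 uM NADPH for 5 min at room temperature, then incubated with compound for 15 min. After 400 uM selenite was added, NADPH fluorescence (Ex 340/Em 450 nm) was followed for 8 min.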
VDR inh: Inhibitors of the vitamin D receptor (VDR): qHTS; Vitamin D3 receptor (Homo sapiens), P11473; VDR-SRC2-3 peptide fluorescence polarization, 2 h; Potency, µM, without a hit: max response, negative = inhibition, most hits filed as inhibitors; 400,000 tested, 0.93% active; AID 504847, 2011
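Reagent solutions, kept cold and dark, are dispensed first; compounds are then pinned in at 23 nl, plates briefly spun, and incubated 2 h at ambient temperature. Inhibition of VDR–SRC2-3 peptide binding is read by fluorescence polarization.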
GCN5L2 inh: qHTS Assay for Inhibitors of GCN5L2 | AID 504327, 2011 | GCN5L2 HAT assay, ThioGlo1 CoA-SH fluorescence | 390,000 tested, 0.21% active | Histone acetyltransferase KAT2A (Homo sapiens), Q92830 | Potency, µM (doses to about 58.9 µM), inactives show at the top dose activity change, negative = inhibition, most hits filed as inhibitors
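GCN5L2 (20nM final) in 50mM HEPES, 0.1mM EDTA pH 7.5, 0.01% Tween-20 was preincubated 15 min at room temperature with compound, then given ThioGlo1 (50uM), H3(1-25) peptide (75uM) and acetyl-CoA (70uM); CoA-thiol fluorescence (Ex340/Em540) was read at 0 and 20 min.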
Starred values were filed as active, the others as inactive; u = inconclusive; x = no result given; ! = not active in a repeat; [ ] = remark or other dose. Calls come from the whole dose curve; as a rule, active = well fitted curve in the direction sought with a large enough effect; inconclusive = small, poorly fitted or top-dose-only effect, or another doubt; inactive = no such curve, though single readings can be large; an effect the other way counts as inactive or inconclusive. Unless noted, % is set by controls: 0 for no effect and ±100 for the full control effect; potency is the fitted concentration of half-maximal effect.

SMILES | TrxR1 substrate | GLS inhibitor | Sfp inh | TrxR1 inh | VDR inh | GCN5L2 inh
COc1cc(/C=C/c2ccc3cccc(O)c3n2)cc(Cl)c1OC | -11.2% | 0.2% | 50.1µM* | -14.1% | -4.7% | -4.4%
CCCc1cc(C(N)=O)c(NC(=O)c2ccoc2C)s1 | 6.2%[57.1 µM] | -23.4% | 12.6µM* | -16.2% | -5.5% | -10.5%
COCc1ccc(CN2CCCC(C(=O)Nc3ccc(-c4cccc(OC)c4)cc3)C2)o1 (stereo not drawn) | -1.6%[57.1 µM] | -5.4% | -8.8% | 12.2%[57.1 µM] | -3.8% | -2.2%
CCOC(=O)N1CCN(C(=O)c2ccc3c(c2)NC(=O)/C(=C\c2ccc(OC)c(OC)c2)S3)CC1 | -6.0% | -18.1% | -4.2% | 25.1µM* | u | -4.3%
COc1ccc(-c2csc(NC3=NCCCCC3)n2)cc1 | -3.6% | -2.2% | -16.5% | -3.7% | 3.8% | -1.0%
COC(=O)CSC1=C(C#N)C(=O)NC(c2ccccc2)S1 (stereo not drawn) | -23.6% | -3.5% | 31.6µM* | 28.2µM* | 3.2% | 35.5µM*
CCNc1nc(NC(N)=S)nc(NC(C)(C)C)n1 | -2.9%[57.1 µM] | 5.7% | 31.6µM* | 14.9%[57.1 µM] | 10.1% | -5.6%
O=C(CN1CCCC1)Nc1ccc(Br)cc1 | 5.1% | 8.6% | 50.1µM* | 16.4% | -6.4% | -1.1%
COC(=O)[C@@]12CCCN1[C@H](c1ccc(-c3ccc(Cl)c(Cl)c3)c(OC)c1)[C@H]1C(=O)N(C)C(=O)[C@H]12 | -5.1%[57.1 µM] | 5.5% | x | 14.6%[57.1 µM] | -3.5% | -17.2%
COc1ccc(C(=S)N2CCOCC2)cc1OC(=O)c1ccc(C)cc1 | -1.2% | 0.0% | -1.4% | 20.4% | 7.2% | -5.6%
O=[N+]([O-])c1ccc(N2CCCCC2)nc1N1CCCCC1 | -5.5% | -0.2% | -10.5% | 25.8%[11.4 µM] | 1.6% | -1.6%
Cc1ccc(-c2nc(CS(=O)(=O)CC(=O)N3CC(C)CC(C)C3)c(C)o2)cc1 (stereo not drawn) | 0.2%[57.1 µM] | 2.2% | -18.4% | 3.98µM* | u | -3.2%
CCOC(=O)c1ccccc1NC(=O)c1cc2c(s1)-c1ccccc1SC2 | 37.7% | 5.8% | x | 18.7% | 3.5% | -2.8%
COC(=O)c1ccc(-n2ccnc2)cc1 | 9.4%[57.1 µM] | 7.9% | 2.5% | 14.2%[57.1 µM] | -11.2% | -5.2%
CC1(c2nnc(-c3ccc(F)cc3)o2)CC(c2ccc(F)cc2)=NO1 (stereo not drawn) | -9.5% | -0.7% | 9.8% | 8.8%[57.1 µM] | u | -11.8%
O=C(Sc1cccc2cccnc12)c1ccc(F)cc1 | x | x | u | x | x | -5.0%
COC(=O)c1ccccc1NC(=O)/C=C/c1ccco1 | -16.7% | 5.2% | 50.1µM* | u | 1.4% | 22.3%
Cc1ccc(/C=C/C(=O)c2ccccc(=O)c2O)cc1C | -3.9%[57.1 µM] | -18.5% | u | u | 44.7µM* | -3.3%
C[C@@H]1O[C@@H](Oc2c(-c3cc(O)c(O)c(O)c3)oc3cc(O)cc(O)c3c2=O)[C@H](O)[C@H](O)[C@H]1O | -4.7% | 74.3% | 31.6µM*! | -3.5%[57.1 µM] | -14.7% | 0.0%
CCc1cc2c3c(c(=O)oc2cc1OC(C)C(=O)O)CCCC3 (stereo not drawn) | 399.7% | 6.9% | 30.3% | -7.0% | u | -7.2%
COCCNC(=O)c1cc2cc3ccc(OC)cc3nc2o1 | 868.3% | -10.7% | 12.5% | 70.8µM* | -1.8% | u
Cc1nc(Nc2ccc3c(c2)OCCO3)c2c(C)c(C)sc2n1 | 4.7%[57.1 µM] | -23.1% | 7.1% | -2.9%[57.1 µM] | 0.3% | -17.0%
Cc1ccc(OCCNC(=O)/C=C/c2ccccc2)cc1C | -6.1% | -9.2% | -3.5% | -2.8% | 14.1% | -2.7%
CCCC(=O)NC(c1ccco1)c1cc([N+](=O)[O-])c2cccnc2c1O (stereo not drawn) | -12.5%[57.1 µM] | 1.4% | 14.1µM* | -53.7% | 2.3% | -5.1%
Cc1cc(NC(=O)CSc2nnc(COc3ccccc3)n2Cc2ccco2)no1 | 10.7% | 0.0% | -9.4% | 20.2% | 14.7% | -3.4%
SMILES | TrxR1 substrate | GLS inhibitor | Sfp inh | TrxR1 inh | VDR inh | GCN5L2 inh
CCOc1ccc(CCNC(=O)CN(C)S(=O)(=O)c2ccc3c(c2)CCC(=O)N3)cc1OCC | 2.8% | 0.6% | 15.4% | 1.1% | 5.4% | 19.8%
Cc1cc(C)c2nc3s/c(=C/c4ccc5c(c4)n(C)c(=O)n5C)c(=O)n3c2c1 | x | x | 20µM* | x | x | -3.1%
COc1ccc(-c2onc(C)c2C)cc1S(=O)(=O)NCC1CCN(Cc2ccccc2F)CC1 | 2.4%[57.1 µM] | 0.5% | x | 24.7%[57.1 µM] | 0.9% | -2.5%
CC(=O)c1ccc(NC(=S)NNC(=O)NC2CCCCC2)cc1 | 12.2%[57.1 µM] | u | 15.8µM* | 14.5%[57.1 µM] | -26.0% | -3.0%
CCCCn1c(/C=C/c2ccco2)nc2ccccc21 | 4.9% | -13.5% | -24.8% | 50.1µM* | -18.3% | -3.4%
Cc1onc(-c2ccccc2)c1C(=O)OCC(=O)Nc1ccccc1Cl | x | -7.0% | x | x | x | x
COc1ccc(NC(=O)C2CC(=O)n3ncnc3N2)cc1 (stereo not drawn) | 1.5% | 2.5% | 18.2% | 7.6% | -3.2% | -0.6%
Cc1ccc(N2CCN(C(=O)c3ccc(Nc4nc5ccccc5n5nnnc45)cc3)CC2)c(C)c1 | -1.9% | -4.1% | x | 12.5% | -10.3% | 0.0%
